Source: PubChem BioAssay (Tox21)
Records with an inconclusive call do not appear. The source made the active and inactive calls. Unless noted, calls follow the shape of the dose curve; as a rule, active = well fitted curve in the direction sought with a large enough effect in the repeat runs; inconclusive = weak or mixed curves; inactive = no such curve, though single readings can be large; an effect the other way counts as inactive or inconclusive.

How the values were obtained:
[1] = qHTS assay for small molecule agonists of the p53 signaling pathway (AID 651631; calls by dose curve; also: nearly all actives have a fitted effect of over 15% in size); details: HCT-116 p53RE-bla reporter, beta-lactamase FRET ratio, 16 h; series mostly up to 73.3 µM
In short: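 Testing took place in human colorectal HCT-116 cells with stable p53RE-driven beta-lactamase. After 16 h of compound exposure at 37 °C, a FRET substrate was added and fluorescence recorded 2 h later.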

[2] = qHTS assay for small molecules that induce genotoxicity in human embryonic kidney cells expressing luciferase-tagged ATAD5 (AID 651632); details: HEK293T ATAD5-luciferase induction, 16 h; series mostly up to 83.3 µM; also: nearly all actives have a fitted effect of over 15% in size
In short: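 Genotoxicity read-out via ATAD5-luciferase: HEK293T cells, 16 hr compound incubation at 37C, Amplite detection.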

[3] = qHTS assay for small molecule agonists of the p53 signaling pathway - cell viability (AID 651633; calls by dose curve; also: nearly all actives have a fitted effect of over 30% in size); details: p53RE-bla HCT-116 viability, ATP luminescence, 16 h; series mostly up to 83.3 µM
In short: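 p53RE-bla cells, seeded at 4,000 per well and rested 5 h at 37 C/5% CO2, received compounds in DMSO for 16 h at 37 C. CellTiter-Glo was then added, and luminescence was read after 30 min at room temperature to gauge cytotoxicity.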

[4] = qHTS assay for small molecules that induce genotoxicity in human embryonic kidney cells expressing luciferase-tagged ATAD5 - cell viability (AID 651634; calls by dose curve; also: nearly all actives have a fitted effect of over 25% in size); details: HEK293T ATAD5-luc cells viability, CellTiter-Fluor, 15.5 h; series mostly up to 83.3 µM
In short: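 Live-cell protease activity (CellTiter-Fluor, fluorescence) indicates viability. HEK293T cells with luciferase-tagged ATAD5; 15.5 hr compound treatment at 37C.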

[5] = qHTS assay for small molecule disruptors of the mitochondrial membrane potential - cell viability (AID 720634; calls by dose curve;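 also: human HepG2 liver cancer cells; nearly all actives have a fitted effect of over 20% in size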); details: HepG2 viability, ATP luminescence (CellTiter-Glo), 1 h; series mostly up to 83.2 µM
In short: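 Human hepatoma HepG2 cells were treated for 1 hr with test chemicals, then given m-MPI dye and CellTiter-Glo. Cell viability reflects luminescence proportional to cellular ATP.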

[6] = qHTS assay to test for compound auto fluorescence at 535 nm (green) in HepG2 cells (AID 720675); details: green autofluorescence 485/535 nm, 1 h; series mostly up to 91.3 µM
[7] = qHTS assay to test for compound auto fluorescence at 460 nm (blue) in HEK293 cells (AID 720678); details: blue autofluorescence 405/460 nm; series mostly up to 91.3 µM
In short: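 Intrinsic compound fluorescence is recorded in live HEK293 cultures after overnight incubation at 37C, 5% CO2, using excitation 405 nm and emission 460 nm. Values are referenced to triamterene.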

[8] = qHTS assay to test for compound auto fluorescence at 535 nm (green) in HEK293 cells (AID 720680); details: green autofluorescence 485/535 nm; series mostly up to 91.3 µM
[9] = qHTS assay to test for compound auto fluorescence at 460 nm (blue) in HEK293 cell free culture (AID 720681); details: cell-free medium, autofluorescence 405/460 nm (blue); series mostly up to 91.3 µM
In short: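 Test compounds were pinned into cell-free culture medium (DMEM with 10% FBS) and fluorescence was read directly at Ex/Em 405/460 nm. Signals were expressed as fluorescence equivalents of triamterene, with DMSO vehicle as control.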

[10] = qHTS assay to test for compound auto fluorescence at 535 nm (green) in HEK293 cell free culture (AID 720682); details: cell-free medium, green autofluorescence 485/535 nm; series mostly up to 91.3 µM
In short: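 DMEM + 10% FBS, cell-free; cpd or DMSO pinned in; Ex485/Em535 read; output as fluorescein-equivalent signal.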

[11] = qHTS assay to test for compound auto fluorescence at 590 nm (red) in HEK293 cell free culture (AID 720683); details: cell-free medium autofluorescence, Ex540/Em590 red; series mostly up to 91.3 µM
In short: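 Tox21 10K library compounds were pinned into cell-free DMEM with 10% FBS and fluorescence was read at excitation 540 nm. Activity is expressed as Rose Bengal sodium equivalency.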

[12] = qHTS assay to test for compound auto fluorescence at 590 nm (red) in HepG2 cell free culture (AID 720684); details: cell-free medium autofluorescence, red 540/590 nm; series mostly up to 91.3 µM
In short: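 Measured in medium alone (MEM containing 10% FBS) following pintool addition of compound; emission at 590 nm with 540 nm excitation, referenced to Rose Bengal sodium.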

[13] = qHTS assay to test for compound auto fluorescence at 460 nm (blue) in HepG2 cell free culture (AID 720685); details: Cell-free culture medium, blue autofluorescence 405/460 nm; series mostly up to 91.3 µM
In short: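 Compound (23 nL) or DMSO pinned into cell-free MEM with 10% FBS; blue fluorescence read at 405/460 nm excitation/emission, expressed as auto-fluorescence equivalency to triamterene.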

[14] = qHTS assay to test for compound auto fluorescence at 535 nm (green) in HepG2 cell free culture (AID 720686); details: Cell-free medium, green autofluorescence 485/535 nm; series mostly up to 91.3 µM
[15] = qHTS assay to test for compound auto fluorescence at 460 nm (blue) in HepG2 cells (AID 720687); details: autofluorescence 405/460 nm, 1 h; series mostly up to 91.3 µM
In short: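 Cells (2,000/well in MEM with 10% FBS) attached overnight at 37 C, then were exposed to compound or DMSO for 1 hr at 37 C, 5% CO2. Fluorescence read at Ex/Em 405/460 nm, expressed as triamterene-equivalent signal.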

[16] = qHTS assay to test for compound auto fluorescence at 590 nm (red) in HepG2 cells (AID 720674); details: HepG2 autofluorescence, red 540/590 nm, 1 h; series mostly up to 91.3 µM
In short: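 Rose Bengal sodium served as the red fluorophore standard. HepG2 monolayers (overnight attachment, MEM with 10% FBS) were exposed to test compounds for 1 hr at 37 C and read at Ex 540/Em 590 nm.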

[17] = qHTS assay to test for compound auto fluorescence at 590 nm (red) in HEK293 cells (AID 720679); details: red autofluorescence 540/590 nm; series mostly up to 91.3 µM
In short: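 Red autofluorescence, HEK293 cells: 2,000 cells/well; attach 4-5 hr 37C; add 23 nL cpd or DMSO; incubate o/n 37C 5% CO2; read Ex540/Em590; Rose Bengal sodium reference.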

[18] = target: Glucocorticoid receptor (Homo sapiens) (UniProt P04150); assay: qHTS assay to identify small molecule agonists of the glucocorticoid receptor (GR) signaling pathway (AID 720691; active = well fitted activation curve with a large enough effect in the signal ratio in the repeat runs, not every such curve was filed as active; the % refers to the signal ratio); details: GR-bla HeLa, beta-lactamase reporter ratio, 18 h; series mostly up to 62.4 µM
In short: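 Beta-lactamase reporter activity, read as fluorescence intensity, was measured in GR-bla HeLa cells exposed to compounds for 18 h at 37 C and then loaded with LiveBLAzer B/G FRET substrate for 2 h at room temperature.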

[19] = target: Glucocorticoid receptor (Homo sapiens) (UniProt P04150); assay: qHTS assay to identify small molecule antagonists of the glucocorticoid receptor (GR) signaling pathway (AID 720692; active = well fitted inhibition curve with a large enough effect in the signal ratio in the repeat runs, not every such curve was filed as active; the % refers to the signal ratio); details: GR-bla HeLa, beta-lactamase FRET ratio, dexamethasone-stimulated, 18 h; series mostly up to 58.5 µM
In short: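 Fluorescence from cleaved LiveBLAzer B/G FRET substrate reports GRE-driven beta-lactamase in HeLa cells; compounds are tested against 5 nM dexamethasone (final) over 18 h at 37 C, substrate incubation 2 h at room temperature.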

[20] = qHTS assay for small molecule disruptors of the mitochondrial membrane potential (AID 720635); details: HepG2 mitochondrial membrane potential, Mito-MPS dye ratio; series mostly up to 83.2 µM
In short: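 HepG2 cells (2,000/well) attached overnight at 37C, then took compound for 1 hr at 37C, 5% CO2. Mito-MPS dye was added for 30 min; fluorescence was read at 490/535 nm (monomers) and 540/590 nm (aggregates).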

Measured: Potency

Glucocorticoid receptor (Homo sapiens), sequence (P04150 whole entry, looked up): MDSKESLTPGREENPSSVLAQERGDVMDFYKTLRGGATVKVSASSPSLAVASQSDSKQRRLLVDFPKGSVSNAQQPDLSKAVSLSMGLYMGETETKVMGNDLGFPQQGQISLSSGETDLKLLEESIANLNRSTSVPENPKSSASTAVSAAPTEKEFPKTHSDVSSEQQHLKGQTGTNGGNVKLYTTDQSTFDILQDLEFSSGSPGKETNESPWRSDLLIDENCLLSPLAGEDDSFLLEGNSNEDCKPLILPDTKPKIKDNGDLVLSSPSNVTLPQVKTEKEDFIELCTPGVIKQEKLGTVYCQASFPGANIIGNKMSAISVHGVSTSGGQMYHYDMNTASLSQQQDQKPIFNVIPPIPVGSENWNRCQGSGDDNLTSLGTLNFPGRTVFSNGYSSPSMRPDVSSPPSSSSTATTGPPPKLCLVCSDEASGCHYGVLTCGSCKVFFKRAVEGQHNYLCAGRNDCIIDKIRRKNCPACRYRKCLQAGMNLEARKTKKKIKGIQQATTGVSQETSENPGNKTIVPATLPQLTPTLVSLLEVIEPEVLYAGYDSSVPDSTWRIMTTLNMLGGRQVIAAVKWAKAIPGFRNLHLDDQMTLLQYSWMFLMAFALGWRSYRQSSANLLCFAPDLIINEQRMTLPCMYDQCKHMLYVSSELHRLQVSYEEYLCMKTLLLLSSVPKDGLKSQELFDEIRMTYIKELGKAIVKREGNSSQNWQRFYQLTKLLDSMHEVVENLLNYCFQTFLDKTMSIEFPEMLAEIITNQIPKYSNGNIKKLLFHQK

CCC12COCN1COC2
not listed: [16] | [17] | [18] | [19] | [20]
inactive: all other assays above

Cc1ccc(N)cc1N
not listed: [7] | [9] | [15] | [20]
inactive: all other assays above

OC(O)C(Cl)(Cl)Cl
not listed: [17] | [18] | [19] | [20]
inactive: all other assays above

CCCCN(CC)C(=O)SCCC
not listed: [8] | [17] | [20]
inactive: all other assays above

CNC(=O)Oc1ccccc1OC(C)C
not listed: [8] | [16] | [20]
inactive: all other assays above

CC(C)NC(=O)N1CC(=O)N(c2cc(Cl)cc(Cl)c2)C1=O
not listed: [8] | [18] | [19] | [20]
inactive: all other assays above

Nc1ccc(Cc2ccc(N)cc2)cc1
not listed: [20]
inactive: all other assays above

CC(C)C#N
not listed: [1] | [16]
inactive: all other assays above

Clc1cccc(Cl)c1Cl
not listed: [1] | [2] | [17]
inactive: all other assays above

CON(C)C(=O)Nc1ccc(Cl)c(Cl)c1
not listed: [5] | [20]
inactive: all other assays above

CC(Oc1ccc(Cl)cc1Cl)C(=O)O (stereo not given)
not listed: [5] | [8] | [16] | [20]
inactive: all other assays above
